High-throughput results deposited in PubChem BioAssay by National Center for Advancing Translational Sciences (NCATS).
HPGD block – inhibitors of human 15-hydroxyprostaglandin dehydrogenase (HPGD). P15428. purified HPGD, NADH fluorescence kinetic, PGE2 substrate. Potency, µM, for inactives: at the highest dose activity change, negative = inhibition, actives largely listed as inhibitors. 150,000 compounds, 4.3% hits. AID 894; note: potency is the fitted concentration of half-maximal effect
Target sequence (P15428 whole entry, looked up): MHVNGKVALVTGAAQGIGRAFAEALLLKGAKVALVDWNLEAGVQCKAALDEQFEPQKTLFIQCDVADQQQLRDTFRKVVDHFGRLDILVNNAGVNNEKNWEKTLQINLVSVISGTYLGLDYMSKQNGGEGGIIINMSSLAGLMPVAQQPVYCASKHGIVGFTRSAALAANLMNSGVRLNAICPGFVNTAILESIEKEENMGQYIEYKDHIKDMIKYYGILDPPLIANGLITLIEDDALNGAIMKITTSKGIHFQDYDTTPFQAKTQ
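NADH formation kinetics: reaction with 30 uM PGE2 and 1 mM NAD+ (final), 20 nM enzyme, Tris-HCl pH 8 with Tween 20, after 15 min compound preincubation at room temperature. Fluorescence change, last versus first of five reads.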
ALOX12 inhib – blocks human 12-lipoxygenase activity; purified 12-hLO, xylenol orange hydroperoxide absorbance; 150,000 compounds, 0.12% hits; Potency, µM (doses to about 57.1 µM), for inactives: top-dose activity change, negative = inhibition, hits mostly inhibitors; P18054; active = well fitted curve in the direction sought with a large enough effect; inconclusive = small, poorly fitted or top-dose-only effect, or another doubt; inactive = no such curve, though single readings can be large; an effect the other way counts as inactive or inconclusive; note: potency is the fitted concentration of half-maximal effect; nearly all actives have a fitted effect of over 55% in size
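Hydroperoxide output read as Fe(III)-xylenol orange absorbance, 573-to-405 nm ratio, after 30 min reaction with 40 uM arachidonic acid. Enzyme: 150 nM purified human 12hLO, 15 min compound preincubation; 25 mM Hepes pH 7.0, room temperature.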
IMPase Li inh – membrane-permeable IMPase blocker, potentiated with lithium; Potency, µM (top dose mostly 59.4 µM), without a hit: at the highest dose activity, negative = IMPase inhibition, actives largely listed as inhibitors; AID 1457; 210,000 compounds, 0.35% hits; CHO-M1 cells, IP1 TR-FRET (IP-One), carbachol + lithium; active = well fitted curve in the direction sought with a large enough effect; inconclusive = small, poorly fitted or top-dose-only effect, or another doubt; inactive = no such curve, though single readings can be large; an effect the other way counts as inactive or inconclusive;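 note: IP1 builds up when IMPase is blocked and the TR-FRET signal falls; potency is the fitted concentration of half-maximal effect; plate controls were basal vehicle for no effect and high inhibitor control for full effect; nearly all actives have a fitted effect of over 50% in size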
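Steps: plate 2000 CHO-M1 cells per well and culture 16–30 h; add compound and lithium; incubate 30 min, 37C; add d2-IP1 tracer and Eu cryptate anti-IP1 antibody in lysis buffer; read after 10 min at room temperature.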
ALDH1A1 block – inhibitors of human aldehyde dehydrogenase 1A1 | Potency, µM (titrated, usually from 75.3 µM), for inactives: top-dose activity, negative = inhibition, hits mostly inhibitors | Purified ALDH1A1, NADH fluorescence, propionaldehyde substrate | P00352 | 220,000 compounds, 7.3% hits;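 note: potency is the fitted concentration of half-maximal effect; plate controls were no enzyme wells and a reference inhibitor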
IMPase inh – membrane-permeable compound that blocks inositol monophosphatase; P97697; CHO-M1 cells, IP1 accumulation, HTRF TR-FRET ratio; inhibition (IP1 accumulation), % at 46.1 µM; 120,000 tested, under 10 active; AID 901; active = well fitted curve in the direction sought with a large enough effect in the signal ratio, not every such curve was filed as active; inconclusive = small, poorly fitted or top-dose-only effect, or a change in a side signal; inactive = no such curve, though single readings can be large or run the other way; the % refers to the signal ratio;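 note: cells stimulated with carbachol in lithium chloride buffer; plate controls were DMSO basal wells for no effect and reference inhibitor wells for full effect; higher means more IMPase inhibition seen as more IP1 and lower FRET ratio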
Target sequence (P97697 whole entry, looked up): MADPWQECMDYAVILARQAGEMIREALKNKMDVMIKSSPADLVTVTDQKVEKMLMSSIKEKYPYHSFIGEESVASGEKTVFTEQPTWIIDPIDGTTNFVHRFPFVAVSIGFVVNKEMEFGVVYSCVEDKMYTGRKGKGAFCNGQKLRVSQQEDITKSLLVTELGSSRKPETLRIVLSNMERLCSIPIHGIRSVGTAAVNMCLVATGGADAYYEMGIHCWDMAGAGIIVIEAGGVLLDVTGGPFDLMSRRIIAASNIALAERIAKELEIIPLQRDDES
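CHO-M1, 2000 cells/well, cultured 16–30 h; cpd up to 46 uM; carbachol (50 uM solution, stimulation buffer w/ 50 mM LiCl, pH 7.4), 30 min 37C; IP-One TR-FRET, 10 min RT; Ex 320/Em 665, 620; Hill-fit AC50.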
PNC inhibitor – blocks assembly of the perinucleolar compartment; PC3M PTB-GFP, PNC prevalence imaging, 16 h; active compounds read low; activity change (PNC), negative = inhibition, % at 10 µM; 140,000 compounds, 3.1% hits;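 active = readout at or below -70, meaning at least 70% loss of cells showing the perinucleolar compartment, a nuclear body marking cancer cells; inconclusive = readout between -30 and a set limit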;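 note: plate controls were DMSO wells for no effect and camptothecin positive control wells for full effect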
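Read-out is percentage of cells bearing a perinucleolar compartment, from automated 20x imaging of fixed, Hoechst-stained PC3M PTB-GFP cells. Cells were seeded 4 h, then exposed 16 h to compound (23 nl of library stock) in duplicate plates.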
Starred values were filed as active, the others as inactive; ? = inconclusive; nt = no result shown; ! = not active in a repeat; [ ] = dose if it differs, or a comment. Only some compounds are listed: those with a hit (about 11% of all), similar ones and a draw of the others. Unless noted, calls come from the whole dose curve; as a rule, active = well fitted inhibition curve with a large enough effect (not every such curve was filed as active); inconclusive = small, poorly fitted or top-dose-only effect, or another doubt; inactive = no such curve, though single readings can be large or run the other way. Unless noted, % is set by controls: 0 for no effect and ±100 for the full control effect.

SMILES	HPGD block	ALOX12 inhib	IMPase Li inh	ALDH1A1 block	IMPase inh	PNC inhibitor
Oc1cc(Cl)ccc1Oc1ccc(Cl)cc1Cl	7.9µM*	-5%[0.00818 µM]	2%	1%	nt	nt
CCCc1[nH][nH]c(=O)c1C(c1ccccc1)C(C#N)C#N (configuration not stated)	?	-1%	22%[38.3 µM]	22µM*	0	?
CC1(C)N([O-])[N+](=O)C1(C)Br (configuration not stated)	32µM*	-16%	-2%	11µM*	nt	nt
O=C(Nc1ccc([As](=O)(O)O)cc1)Nc1cccc(Cl)c1Cl	-8%	3%[11.4 µM]	-14%	3%[13.5 µM]	nt	nt
C[C@H](CN(C)C)C(C#N)(c1ccccc1)c1ccccc1	-6%	3%[11.4 µM]	23%	14%[13.5 µM]	nt	nt
CCn1c(O)c(/C(C)=N/N2CCCCC2c2cccnc2)c(=O)[nH]c1=S (configuration not stated)	-2%	1%	10%	-6%	nt	-13
ClCBr	-8%	-1%	-5%	-1%	nt	nt
CNc1ccc2oc(C[C@H]3O[C@]4(CC[C@H]3C)O[C@H]([C@H](C)C(=O)c3ccc[nH]3)[C@H](C)C[C@H]4C)nc2c1C(=O)O	?	-25%	7%	?	9	nt
O=C(c1ccc2c(c1)ncn2C1CCCCCC1)N1CCC2(CC1)OCCO2	14µM*	-3%	-5%[38.3 µM]	-13%	4	30
CCN(CC)C(=O)N[C@@H]1C[C@H]2c3cccc4[nH]cc(c34)C[C@@H]2N(C)C1	-6%	1%[25.6 µM]	1%	13%[20.9 µM]	-5[20.6 µM]	nt
CCCc1cc2c(n1CCO)C(C)C1CN(C(=O)c3ccccc3)C(C)(C(=O)OC)C21 (configuration not stated)	-13%	-2%	-7%	6%	nt	nt
CN1CCN(Cc2cc(C(C)(C)C)c(O)c(C(C)(C)C)c2)CC1	6%	-4%	38%[38.3 µM]	22µM*	9	13
COC1=CC2C3Cc4ccc(OC)c(O)c4[C@]2(CCN3C)CC1=O (some centres not stated)	-5%	1%	0%	4%	nt	nt
O=C1NC(=S)NC(=O)C1C/C=C/c1ccccc1	10µM*	-9%	22%[38.3 µM]	28µM*	-7	-1
Cc1ccccc1NC1=NCC(C)S1 (configuration not stated)	?	-4%	11%[38.3 µM]	2%	10	1
COc1cccc(-n2c(O)c(C=NCc3ccc4c(c3)OCO4)c(=O)[nH]c2=O)c1	-10%	-3%	1%[38.3 µM]	-3%	0	-6
C=C(C)c1cccc(C(C)(C)NC(=O)NC2CN3CCC2CC3)c1 (configuration not stated)	-5%	-6%	16%[38.3 µM]	?	1	-94*
O=C(CN1CCOCC1)c1cccc2ccccc12	-9%	-19%	0%[38.3 µM]	13µM*	-1	27
CC1CN(c2ccc([N+](=O)[O-])cc2Cl)CCN1 (configuration not stated)	nt	nt	-10%	16µM*	nt	nt
C=C(C)[C@]12C[C@@H](C)[C@@]34O[C@](Cc5ccccc5)(O[C@@H]1[C@@H]3C=C(COC(=O)Cc1ccc(O)c(OC)c1)C[C@]1(O)C(=O)C(C)=C[C@@H]41)O2	-7%	-3%[0.00818 µM]	4%	1%	nt	nt
CN(C)C1C(=O)C(C(N)=O)C(=O)C2(O)C(=O)C3C(=O)c4c(O)cccc4C(C)(O)C3C(O)C12 (configuration not stated)	?	9%[0.00818 µM]	?	-10%	nt	nt
Cc1ccc(C(=O)c2ccc(CC(=O)O)n2C)cc1	16µM*!	1%	7%	2%	2[20.6 µM]	nt
COc1cc(CNC(=O)CCCC/C=C/C(C)C)ccc1O	-24%	1%[0.00818 µM]	19%	2µM*!	5	nt
CCN(CC)CCSc1nc2ccccc2c(=O)n1-c1ccc(Cl)cc1	nt	nt	nt	nt	11	nt
CCOP(=S)(OCC)SCCSCC	-11%	-1%	20%	14µM*	nt	nt
C[N+](C)(C)CC#CCOC(=O)Nc1cccc(Cl)c1	-12%	1%	26%	7.9µM*	3	nt
O=C(O)c1cccc(Cl)c1	-7%	-4%	-2%	11%	nt	nt
